Results reported in ChEMBL document CHEMBL5606460, “ASAP - DENV-2 NS2B-NS3 protease fluorescence single point” (2024).
Screen size: about 2,000 compounds; about 110 (5.5%) showed an effect of 50% or more. The full list was thinned out, with strong results kept by preference.

Biological target: Genome polyprotein (dengue virus type 2) (UniProt P29990)
[1] = Thailand/16681/1984, Concentration 25.0 uM, Number of replicates 1.0

`CN(C)Cc1cc(C(=O)Nc2cc(Cl)cc(C(=O)NC(C)(C)CO)c2)ccn1` was tested, and the inhibition (Thailand/16681/1984, Concentration 49.5 uM, Number of replicates 2.0, Standard deviation 0.8373879793632091 %) was -0.805%, the inhibition (Thailand/16681/1984, Concentration 99.01 uM, Number of replicates 2.0, Standard deviation 1.3878191722501325 %) was -0.768% and the inhibition (Thailand/16681/1984, Concentration 198.0 uM, Number of replicates 2.0, Standard deviation 1.150645337077672 %) was -0.077%.
Work on `O=C(/C=C/c1ccc(N2CCNCC2)cc1)C(=O)N1CCOCC1` yielded an inhibition (Thailand/16681/1984, Concentration 49.5 uM, Number of replicates 2.0, Standard deviation 1.4144964098734516 %) of 1.52%, an inhibition (Thailand/16681/1984, Concentration 99.01 uM, Number of replicates 2.0, Standard deviation 0.4568300281843685 %) of 5.18% and an inhibition (Thailand/16681/1984, Concentration 198.0 uM, Number of replicates 2.0, Standard deviation 1.1436463049734074 %) of 13.3%.
With `Nc1ccc(/C=C/C(=O)C(=O)N2CCN(CCc3ccccc3)CC2)cc1` the inhibition (Thailand/16681/1984, Concentration 49.5 uM, Number of replicates 2.0, Standard deviation 0.14046836541625998 %) was 23.4%, the inhibition (Thailand/16681/1984, Concentration 99.01 uM, Number of replicates 2.0, Standard deviation 0.26272659487750905 %) was 40.1% and the inhibition (Thailand/16681/1984, Concentration 198.0 uM, Number of replicates 2.0, Standard deviation 0.8058693227147314 %) was 60.1%.
`O=Cc1ccc(N2CCC(C(=O)N3CCOCC3)CC2)cc1` showed an inhibition [1] of 13.3%.
With `NCc1ccc(/C=C/C(=O)C(=O)N2CCOCC2)cc1` the inhibition (Thailand/16681/1984, Concentration 49.5 uM, Number of replicates 2.0, Standard deviation 0.4887874545992688 %) was 28.7%, the inhibition (Thailand/16681/1984, Concentration 99.01 uM, Number of replicates 2.0, Standard deviation 0.17235835687354284 %) was 48.5% and the inhibition (Thailand/16681/1984, Concentration 198.0 uM, Number of replicates 2.0, Standard deviation 0.3206181572929207 %) was 70.2%.
Compound `O=Cc1ccc(N2CCC(C(=O)N3CCN(CCc4ccccc4)CC3)CC2)cc1` has an inhibition [1] of 33%.
With `O=C(/C=C/c1ccccc1)C(=O)N1CCN(CCc2ccccc2)CC1` the inhibition (Thailand/16681/1984, Concentration 49.5 uM, Number of replicates 2.0, Standard deviation 1.1058163895680901 %) was -0.075%, the inhibition (Thailand/16681/1984, Concentration 99.01 uM, Number of replicates 2.0, Standard deviation 1.051850300329286 %) was 3.22% and the inhibition (Thailand/16681/1984, Concentration 198.0 uM, Number of replicates 2.0, Standard deviation 0.9821847629012651 %) was 9.52%.
In the case of `CN(C)c1ccc(/C=C/C(=O)C(=O)N2CCOCC2)cc1`, the inhibition (Thailand/16681/1984, Concentration 49.5 uM, Number of replicates 2.0, Standard deviation 1.4993650320557768 %) is reported as 37.9%, the inhibition (Thailand/16681/1984, Concentration 99.01 uM, Number of replicates 2.0, Standard deviation 1.3662996762867583 %) is reported as 59.5% and the inhibition (Thailand/16681/1984, Concentration 198.0 uM, Number of replicates 2.0, Standard deviation 0.7538742729933879 %) is reported as 78.8%.
With `CC(=O)N1CCC(N(C)C(=O)C2CCN(c3ccc(C=O)cc3)CC2)CC1` the inhibition [1] was 10.9%.
`CN(Cc1ccc(N2CCOCC2)cc1)C(=O)C1CCN(c2ccc(C=O)cc2)CC1` showed an inhibition [1] of 13.2%.
With `CNC(=O)c1cc(Cl)ccc1NS(=O)(=O)c1[nH]ncc1C(=O)OC` the inhibition (Thailand/16681/1984, Concentration 49.5 uM, Number of replicates 2.0, Standard deviation 1.242021000664882 %) was -1.06%, the inhibition (Thailand/16681/1984, Concentration 99.01 uM, Number of replicates 2.0, Standard deviation 0.08117786480507469 %) was 0.923% and the inhibition (Thailand/16681/1984, Concentration 198.0 uM, Number of replicates 2.0, Standard deviation 0.003820190349027435 %) was 2.41%.
Compound `COc1cc(Cl)c(C)cc1NC(=O)C1CCN(c2ccc(C=O)cc2)CC1` has an inhibition [1] of 13.9%.
With `CC(C)(CNC(=O)C1CCN(c2ccc(C=O)cc2)CC1)c1cccc(Cl)c1` the inhibition [1] was 10.4%.
`N[C@H]1C[C@H](CNC(=O)[C@@H](NC(=O)OCc2ccccc2)c2ccc(OCc3ccccc3)cc2)C1` showed an inhibition (Thailand/16681/1984, Concentration 49.5 uM, Number of replicates 2.0, Standard deviation 4.035148717327061 %) of -7.81%, an inhibition (Thailand/16681/1984, Concentration 99.01 uM, Number of replicates 2.0, Standard deviation 3.6381547385610027 %) of -5.23% and an inhibition (Thailand/16681/1984, Concentration 198.0 uM, Number of replicates 2.0, Standard deviation 2.7035240962471856 %) of 9.08%.
For `O=Cc1ccc(N2CCC(C(=O)NC3C4CC5CC(C4)CC3C5)CC2)cc1` (stereo unspecified), the inhibition [1] was 6.37%.
Work on `CN(Cc1cccc2ccccc12)C(=O)C1CCN(c2ccc(C=O)cc2)CC1` yielded an inhibition [1] of 11.3%.
With `Cc1c(C2CCNCC2)cnn1Cc1nnc(-c2ccccc2)o1` the inhibition (Thailand/16681/1984, Concentration 49.5 uM, Number of replicates 2.0, Standard deviation 2.3622904402078886 %) was -2.18%, the inhibition (Thailand/16681/1984, Concentration 99.01 uM, Number of replicates 2.0, Standard deviation 1.8884466143634908 %) was -1.86% and the inhibition (Thailand/16681/1984, Concentration 198.0 uM, Number of replicates 2.0, Standard deviation 1.0159128732525171 %) was -0.491%.
With `Cc1cccc(NC(=O)CNC(=O)C2CCN(c3ccc(C=O)cc3)CC2)c1C` the inhibition [1] was 13%.
With `Cc1cc(CO)c2cccc(Nc3cc(O)[nH]n3)c2n1` the inhibition (Thailand/16681/1984, Concentration 49.95 uM, Number of replicates 2.0, Standard deviation 1.1262325758678584 %) was 32.3% and the inhibition (Thailand/16681/1984, Concentration 99.9 uM, Number of replicates 2.0, Standard deviation 0.556697154318326 %) was 51.5%.
In the case of `Cc1cc(CO)c2cccc(CC(=O)Nc3cc(O)[nH]n3)c2n1`, the inhibition (Thailand/16681/1984, Concentration 49.95 uM, Number of replicates 2.0, Standard deviation 0.30186854167697036 %) is reported as 9.85% and the inhibition (Thailand/16681/1984, Concentration 99.9 uM, Number of replicates 2.0, Standard deviation 0.4943454438060974 %) is reported as 27.1%.
`Cc1cc(CO)c2cccc(NC(=O)CCN)c2n1` gave an inhibition (Thailand/16681/1984, Concentration 49.95 uM, Number of replicates 2.0, Standard deviation 0.675365146636023 %) of 28.7% and an inhibition (Thailand/16681/1984, Concentration 99.9 uM, Number of replicates 2.0, Standard deviation 0.4014376052982588 %) of 91.2%.
Compound `Cc1cc(CO)c2cccc(NC(=O)[C@@H](N)CCN)c2n1` has an inhibition (Thailand/16681/1984, Concentration 49.95 uM, Number of replicates 2.0, Standard deviation 3.3658560886244877 %) of -1.14% and an inhibition (Thailand/16681/1984, Concentration 99.9 uM, Number of replicates 2.0, Standard deviation 3.0766976877592507 %) of -5.81%.
`Cc1cc(CO)c2cccc(NC(=O)Cc3cccc(CN)c3)c2n1` was tested, and the inhibition (Thailand/16681/1984, Concentration 49.95 uM, Number of replicates 2.0, Standard deviation 1.2018993187616485 %) was 15.4% and the inhibition (Thailand/16681/1984, Concentration 99.9 uM, Number of replicates 2.0, Standard deviation 0.39117400474888586 %) was 23.6%.
